{"source": "paper PMC5700166"}
{"molecular_target": "T1, GST-Ap-NF-kB RHD (Exaiptasia pallida (Aiptasia), UniProt A0A913YAJ5 2-422)", "T1 sequence": "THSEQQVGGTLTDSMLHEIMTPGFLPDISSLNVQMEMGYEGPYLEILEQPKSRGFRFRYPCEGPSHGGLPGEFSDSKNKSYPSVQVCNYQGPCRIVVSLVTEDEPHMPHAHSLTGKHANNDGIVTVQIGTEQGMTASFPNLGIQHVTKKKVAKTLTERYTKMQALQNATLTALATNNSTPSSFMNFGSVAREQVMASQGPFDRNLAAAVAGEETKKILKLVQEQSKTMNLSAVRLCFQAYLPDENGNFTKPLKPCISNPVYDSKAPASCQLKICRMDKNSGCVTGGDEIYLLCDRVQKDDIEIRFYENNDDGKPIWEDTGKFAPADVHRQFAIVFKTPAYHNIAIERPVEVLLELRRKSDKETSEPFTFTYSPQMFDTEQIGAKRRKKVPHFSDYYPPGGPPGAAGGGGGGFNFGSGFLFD", "experiment": "protein-binding microarray (PBM); PBM: ~300 nM protein, 6 mM HEPES pH 7.8, 80 mM KCl, 0.5 mM EDTA, 0.5 mM EGTA, 6% glycerol, 35 ng/ul poly-dIdC, 1% milk, 1 h, room temperature; high values mean tight binding", "conditions": "dsDNA, one strand shown", "units": {"binding signal": "z-score"}}
{"sequence": "CCGATTAACATCAGAGAAGCCCCTGATGTTAATCGGGTCTTGATTCGCTTGACGCTGCTG", "binding signal": 4.39}
{"sequence": "CCGATTAACATCAGGAGAGTCCCTGATGTTAATCGGGTCTTGATTCGCTTGACGCTGCTG", "binding signal": 4.86}
{"sequence": "CCGATTAACATCAGGGAGGTACCTGATGTTAATCGGGTCTTGATTCGCTTGACGCTGCTG", "binding signal": 3.34}
{"molecular_target": "T2, GST-Nv-NF-kB (Cys allele) (Nematostella vectensis, UniProt E5G601 2-411)", "T2 sequence": "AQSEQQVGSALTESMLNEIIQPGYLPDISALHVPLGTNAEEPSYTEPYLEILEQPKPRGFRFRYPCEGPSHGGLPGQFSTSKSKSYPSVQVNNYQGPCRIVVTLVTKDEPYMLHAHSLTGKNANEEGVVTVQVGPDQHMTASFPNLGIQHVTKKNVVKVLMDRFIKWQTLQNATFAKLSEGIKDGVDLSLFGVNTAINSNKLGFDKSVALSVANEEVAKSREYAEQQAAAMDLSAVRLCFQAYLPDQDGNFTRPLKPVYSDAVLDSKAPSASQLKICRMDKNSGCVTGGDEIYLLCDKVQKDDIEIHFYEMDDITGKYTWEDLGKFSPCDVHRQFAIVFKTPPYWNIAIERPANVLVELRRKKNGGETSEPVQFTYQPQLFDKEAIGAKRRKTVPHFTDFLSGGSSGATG", "experiment": "protein-binding microarray (PBM); PBM: ~300 nM protein, 6 mM HEPES pH 7.8, 80 mM KCl, 0.5 mM EDTA, 0.5 mM EGTA, 6% glycerol, 35 ng/ul poly-dIdC, 1% milk, 1 h, room temperature; Ap Aiptasia and Nv Nematostella (sea anemones) / Co Capsaspora / Aq Amphimedon (sponge) / Dm Drosophila / Hu human; RHD is the Rel homology domain; high values mean tight binding", "conditions": "dsDNA, one strand shown", "units": {"binding signal": "z-score"}}
{"sequence": "CCGATTAACATCAATAAAATCCCTGATGTTAATCGGGTCTTGATTCGCTTGACGCTGCTG", "binding signal": 4.4}
{"sequence": "CCGATTAACATCAGAAACTCCCATGATGTTAATCGGGTCTTGATTCGCTTGACGCTGCTG", "binding signal": 3.45}
{"sequence": "CCGATTAACATCAGGGACTTCCATGATGTTAATCGGGTCTTGATTCGCTTGACGCTGCTG", "binding signal": 5.5}
{"sequence": "CCGATTAACATCAGGAAAGCACCTGATGTTAATCGGGTCTTGATTCGCTTGACGCTGCTG", "binding signal": 4.19}
{"sequence": "CCGATTAACATCAAGGAAGTCCCTGATGTTAATCGGGTCTTGATTCGCTTGACGCTGCTG", "binding signal": 5.94}
{"sequence": "CCGATTAACATCAGGGAAGGCCCTGATGTTAATCGGGTCTTGATTCGCTTGACGCTGCTG", "binding signal": 4.31}
{"sequence": "CCGATTAACATCAGGAGAGCCCCTGATGTTAATCGGGTCTTGATTCGCTTGACGCTGCTG", "binding signal": 3.73}
{"sequence": "CCGATTAACATCAAGGGACTTTCTGATGTTAATCGGGTCTTGATTCGCTTGACGCTGCTG", "binding signal": 9.44}
{"sequence": "CCGATTAACATCAGGGAGGCCCCTGATGTTAATCGGGTCTTGATTCGCTTGACGCTGCTG", "binding signal": 3.79}
{"sequence": "CCGATTAACATCAGGGGACTTCATGATGTTAATCGGGTCTTGATTCGCTTGACGCTGCTG", "binding signal": 5.76}
{"sequence": "CCGATTAACATCAGGGACTTCACTGATGTTAATCGGGTCTTGATTCGCTTGACGCTGCTG", "binding signal": 4.27}
{"sequence": "CCGATTAACATCAAAGAAGTCCCTGATGTTAATCGGGTCTTGATTCGCTTGACGCTGCTG", "binding signal": 6.68}
{"sequence": "CCGATTAACATCAAAAAGCCCCTTGATGTTAATCGGGTCTTGATTCGCTTGACGCTGCTG", "binding signal": 9.57}
{"sequence": "CCGATTAACATCAGAAATTACCCTGATGTTAATCGGGTCTTGATTCGCTTGACGCTGCTG", "binding signal": 6.24}
{"sequence": "CCGATTAACATCAGGGCTCCCCATGATGTTAATCGGGTCTTGATTCGCTTGACGCTGCTG", "binding signal": 1.32}
{"sequence": "CCGATTAACATCAAAAATGCCCCTGATGTTAATCGGGTCTTGATTCGCTTGACGCTGCTG", "binding signal": 6.79}
{"sequence": "CCGATTAACATCAGGAAAGTCCCTGATGTTAATCGGGTCTTGATTCGCTTGACGCTGCTG", "binding signal": 10.6}
{"sequence": "CCGATTAACATCACGGGATTACCTGATGTTAATCGGGTCTTGATTCGCTTGACGCTGCTG", "binding signal": 1.79}
{"sequence": "CCGATTAACATCAGGGTTTCACCTGATGTTAATCGGGTCTTGATTCGCTTGACGCTGCTG", "binding signal": 1.95}
{"sequence": "CCGATTAACATCAGAAAAATACCTGATGTTAATCGGGTCTTGATTCGCTTGACGCTGCTG", "binding signal": 2.43}
{"sequence": "CCGATTAACATCACGGTAATTCCTGATGTTAATCGGGTCTTGATTCGCTTGACGCTGCTG", "binding signal": 2.05}
{"sequence": "CCGATTAACATCAAAATACCCCTTGATGTTAATCGGGTCTTGATTCGCTTGACGCTGCTG", "binding signal": 6.38}
{"sequence": "CCGATTAACATCAGGGACATCCCTGATGTTAATCGGGTCTTGATTCGCTTGACGCTGCTG", "binding signal": 6.99}
{"sequence": "CCGATTAACATCACGGGATTTCGTGATGTTAATCGGGTCTTGATTCGCTTGACGCTGCTG", "binding signal": 1.88}
{"sequence": "CCGATTAACATCAAACCTTCCCCTGATGTTAATCGGGTCTTGATTCGCTTGACGCTGCTG", "binding signal": 5.62}
{"sequence": "CCGATTAACATCAGGCAAGCCCCTGATGTTAATCGGGTCTTGATTCGCTTGACGCTGCTG", "binding signal": 2.83}
{"sequence": "CCGATTAACATCAGGGATTGCCCTGATGTTAATCGGGTCTTGATTCGCTTGACGCTGCTG", "binding signal": 3.8}
{"sequence": "CCGATTAACATCAGGGAGTTCACTGATGTTAATCGGGTCTTGATTCGCTTGACGCTGCTG", "binding signal": 2.42}
{"sequence": "CCGATTAACATCAGAAATACCCATGATGTTAATCGGGTCTTGATTCGCTTGACGCTGCTG", "binding signal": 5.32}
{"sequence": "CCGATTAACATCAGGAAATCACCTGATGTTAATCGGGTCTTGATTCGCTTGACGCTGCTG", "binding signal": 3.51}
{"sequence": "CCGATTAACATCAGGGTTTTTAGTGATGTTAATCGGGTCTTGATTCGCTTGACGCTGCTG", "binding signal": 1.3}
{"sequence": "CCGATTAACATCAGGGGCTTCACTGATGTTAATCGGGTCTTGATTCGCTTGACGCTGCTG", "binding signal": 3.35}
{"sequence": "CCGATTAACATCAAGGGGGGTTATGATGTTAATCGGGTCTTGATTCGCTTGACGCTGCTG", "binding signal": 4.63}
{"sequence": "CCGATTAACATCAGGAAGCCCCATGATGTTAATCGGGTCTTGATTCGCTTGACGCTGCTG", "binding signal": 4.13}
{"sequence": "CCGATTAACATCAGGAAATTACCTGATGTTAATCGGGTCTTGATTCGCTTGACGCTGCTG", "binding signal": 4.03}
{"sequence": "CCGATTAACATCAAGGGAACCCCTGATGTTAATCGGGTCTTGATTCGCTTGACGCTGCTG", "binding signal": 3.13}
{"sequence": "CCGATTAACATCAGATCCCCCCCTGATGTTAATCGGGTCTTGATTCGCTTGACGCTGCTG", "binding signal": 5.56}
{"sequence": "CCGATTAACATCAGAGAAGCCCCTGATGTTAATCGGGTCTTGATTCGCTTGACGCTGCTG", "binding signal": 5.41}
{"sequence": "CCGATTAACATCAGGAGAGTCCCTGATGTTAATCGGGTCTTGATTCGCTTGACGCTGCTG", "binding signal": 5.29}
{"sequence": "CCGATTAACATCAGGGAGGTACCTGATGTTAATCGGGTCTTGATTCGCTTGACGCTGCTG", "binding signal": 2.59}
